In ChEMBL document CHEMBL1157539, “Thousands of chemical starting points for antimalarial lead identification” (Nature, 2010):

How the values were obtained:
Type in all cases: functional
Plasmodium falciparum [1] = experiment: GSK_TCMDC: Inhibition of Plasmodium falciparum 3D7 in whole red blood cells, using parasite LDH activity as an index of growth. Test compounds present at 2uM
Plasmodium falciparum [2] = experiment: GSK_TCMDC: Inhibition of Plasmodium falciparum Dd2 in whole red blood cells, using parasite LDH activity as an index of growth. Test compounds present at 2uM
HepG2 = experiment: GSK_TCMDC: Percent inhibition of human HepG2 cell line. Test compounds present at 10uM.

Row | SMILES | Inhibition (Plasmodium falciparum [1]) [%] | Inhibition (Plasmodium falciparum [2]) [%] | Inhibition (HepG2) [%]
1 | CCN(CC)CCN(Cc1ccc(-c2ccc(C(F)(F)F)cc2)cc1)C(=O)Cn1c(/C=C/c2ccco2)nc(=O)c2ccccc21.O=C(O)C(O)C(O)C(=O)O | 94 | 86 | 28
2 | CC1CN(c2ccc(NC(=O)c3cccs3)cc2)CCN1Cc1cccc(F)c1.O=C(O)C(F)(F)F (stereo not given) | 96 | 96 | 5
3 | Cc1nc2ccc([N+](=O)[O-])cc2c(=O)n1OCc1ccccc1 | 98 | 0 | 2
4 | Cc1ccc(C2CCN(CCCCNC(=O)c3ccc(NC(=O)c4ccc(Cl)cc4)cc3)CC2)c(OCC(F)(F)F)c1 | 99 | 84 | 32
5 | C#CCCOc1ccc2ccccc2c1CNCCCCCCNCc1c(OCCC#C)ccc2ccccc12 | 100 | 65 | 100
6 | N#Cc1ccc(C(=O)Nc2cccc(-c3ccc(CN4CCCC4)cc3)c2)cc1.O=C(O)C(F)(F)F | 99 | 0 | 13
7 | CC(C)(Oc1c(C2CCN(CCCCNC(=O)c3ccc(-c4ccc(Cl)cc4)cc3)CC2)ccc2c1CCCC2)C(N)=O | 93 | 5 | 100
8 | O=C(NCCc1ccc(Cl)c(Cl)c1)[C@@H]1CCCN1C(=O)c1ccc(O)c(-c2ccc(Cl)c(Cl)c2)c1 | 99 | 99 | 0
9 | CS(=O)(=O)CCNCc1cccc(-c2ccc3c(Nc4ccc(Oc5cccnc5)cc4)ccnc3c2)c1 | 100 | 99 | 27
10 | Cc1cc(NC(=O)Nc2cccc(C#N)c2)c2ccccc2n1 | 100 | 82 | 17
